# Source: PubChem BioAssay AID1347075 (National Center for Advancing Translational Sciences (NCATS), 2019)
# Screen size: about 400,000 compounds; about 5,500 (1.4%) were called active. Another 9% or so got no clear call; they are omitted. The call rests on the fitted dose curve; in most records, active means well fitted cell-killing curve with a large enough effect; inconclusive means small, poorly fitted or top-dose-only effect, or effect the other way; inactive means flat fitted curve, though single readings scatter. The full list was thinned out, with actives kept by preference.
# Test: qHTS assay for MDR1-selective chemotherapeutics: Primary screen using the parental adenocarcinoma cell KB-3-1; further: nearly all actives have a fitted effect of over 60% in size
# Conditions: KB-3-1 viability, CellTiter-Glo ATP luminescence, 72 h; series mostly up to 46.1 µM; activity change, negative = cytotoxic: at the top concentration
# Method in brief: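 Here the drug-naive KB-3-1 line serves as comparator for MDR sub-line selectivity; cells received compound titrations, 72 h at 37 °C, then CellTiter-Glo readout.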
# On the % scale 0 is the no-effect control and ±100 the full control effect; potency means the concentration at half of the fitted maximal effect.
SMILES,"activity change, negative = cytotoxic",Potency
O=[N+]([O-])c1ccc(NS(=O)(=O)c2ccccc2)c(Cl)c1,–,16.4 µM (active)
Cc1nc2ccc(S(=O)(=O)N(CC(=O)Nc3ccc(F)cc3)Cc3ccccc3)cc2s1,2.96% (inactive),–
CCOc1ccccc1NC(=O)Cn1nnc(C(=O)Nc2ccc(C)c(C)c2)c1N,0.046% (inactive),–
COc1cc(C(=O)Nc2ccc(OCc3cc(=O)n4ccc(C)cc4n3)cc2)cc(OC)c1OC,0.04% (inactive),–
Brc1nc2ncnc(NCc3ccco3)c2[nH]1,-9.05% (inactive),–
COC(=O)Cc1[nH]n(-c2nc3ccccc3s2)c(=O)c1C(C)=Nc1ccc(OC)cc1,–,9.2 µM (active)
COc1ccc(-c2noc(CSc3nnc(-c4ccccc4)n3-c3ccc(F)cc3)n2)c(OC)c1,-29.3% (inactive),–
CNC(=O)CN1C(=O)c2cccnc2Sc2ccccc21,2.16% (inactive),–
Cc1ccsc1C1C(C#N)=C(N)OC2=C1C(=O)CC(C)C2 (stereo not drawn),11.3% (inactive),–
Cn1nc(-c2ccccc2)c(-c2nc(-c3ccc(Cl)cc3)no2)c1Cl,3.44% (inactive),–
COc1ccccc1CC1(C)C(=O)Nc2ccc(OC(F)(F)F)cc21 (stereo not drawn),0% (inactive),–
CCn1c(=O)c2cc(C(=O)NCCc3ccc(Cl)cc3)sc2c2ccccc21,12.2% (inactive),–
Cc1ccc(CNC(=O)c2c(O)nc3c(C)cccn3c2=O)cc1,-7.52% (inactive),–
O=C(Nc1ccccc1Cl)N1CCC(CN2CCCCC2)CC1,-2.06% (inactive),–
Cc1[nH]c2ccc(C(=O)N3CCN(C)CC3)cc2c1C,2.76% (inactive),–
CCS(=O)(=O)N1CCc2cc(C(=O)NCc3ccc(OC)cc3)ccc21,0.614% (inactive),–
CCCCOc1ccc(C(=O)Nc2cccc(-c3nc4ccccc4o3)c2C)cc1,2.3% (inactive),–
Cn1c(NCc2cccnc2)nc2cc(-c3ccc(F)cc3)sc2c1=O,-0.0429% (inactive),–
c1ccc(CNCc2ccc(CNCc3ccccc3)cc2)cc1,1.49% (inactive),–
CCCC(=O)Nc1cc(OCC)c(NC(=O)NC2CCCCC2)cc1OCC,-0.982% (inactive),–
Cc1ccc(C(=O)N2CCCC(c3ccccc3)=N2)cc1,-8.58% (inactive),–

SMILES,"activity change, negative = cytotoxic",Potency
O=C(Oc1ccc(-c2nc(-c3ccccn3)no2)cc1)c1ccccc1,–,7.31 µM (active)
Cc1ccc(C)c(N2C(=O)N(Cc3c(F)cccc3Cl)c3ccccc3S2(=O)=O)c1,-18.6% (inactive),–
COc1cc(OC)cc(C(=O)N[C@H](C(=O)OCC(=O)NC(C)c2ccccc2)C(C)C)c1 (stereo partly drawn),6.04% (inactive),–
C=CCn1c(SCC(=O)NC(=O)Cc2ccccc2)nc2ccccc2c1=O,3.54% (inactive),–
COc1ccc(NC(=O)c2cnc(Nc3ccc(C)c(Cl)c3)c3ccccc23)cc1OC,13.9% (inactive),–
O=C(NNC(=O)c1ccccc1O)c1ccccc1O,–,2.59 µM (active)
CCc1ccc(NC(=O)c2cc3c(=O)n(Cc4cccnc4)ccc3nc2C)cc1,4.71% (inactive),–
Nc1c(C(=O)NCc2ccccc2)nnn1Cc1cccc(Cl)c1,–,20.6 µM (active)
CCOc1ccc(Nc2nc3c(S(=O)(=O)c4cccc(Cl)c4)nnn3c3ccsc23)cc1,-4.65% (inactive),–
Cc1cccc(NC(=O)CSc2ncc(-c3ccccc3)[nH]2)c1C,4.52% (inactive),–
CCOC(=O)c1cc(-c2sc(NC(=O)c3ccccc3)nc2C)n(Cc2ccccc2)n1,–,23.1 µM (active)
Cc1[nH]c2ccccc2c1C(=O)C(=O)N(C)c1ccccc1,0% (inactive),–
Cc1cccc(N2CCN(C(=O)c3ccc4c(c3)CCN4S(=O)(=O)c3ccccc3)CC2)c1C,–,23.1 µM (active)
O=[N+]([O-])c1ccc(/C=C/c2ccc3cccnc3c2)cc1,-25.6% (inactive),–
CC(=O)c1sc(N2C(=O)c3oc4ccccc4c(=O)c3C2c2ccc(C)cc2)nc1C (stereo not drawn),-14.2% (inactive),–
O=C(Nc1ccc(Cl)cc1)c1cnn2c1NC(=C1CC1)C=C2C(F)F,29.6% (inactive),–
COc1ccc(C)cc1-n1c(-c2ccc(C)cc2)cc2c1CC(C)(C)CC2=O,-7.59% (inactive),–
COc1cc(OC)c2c(-c3cccc(-c4cccc(N)c4)c3)cc(=O)oc2c1,–,4.11 µM (active)
Cc1oc(C)c2c(=O)cc(-c3ccc4c(c3)OCO4)cc(OC(=O)c3ccc(Cl)cc3)c12,5.96% (inactive),–
COc1ccc(-c2nc3c(s2)CCc2onc(-c4ccc(Br)cc4)c2-3)cc1,0% (inactive),–
O=C(CSc1nc(-c2cccc(F)c2)[nH]c1-c1ccccc1)Nc1ccc2c(c1)OCO2,1.92% (inactive),–

SMILES,"activity change, negative = cytotoxic",Potency
CCc1cccc(C)c1NS(=O)(=O)c1ccc(-c2cc(C)no2)s1,–,1.16 µM (active)
COCCNC(=O)c1ccc2c(c1)N=C(C)c1cc(C)ccc1S2,–,0.651 µM (active)
COc1cc(CNC(=O)c2cc3n(n2)CCCN(Cc2cccc(F)c2)C3=O)cc(OC)c1OC,-22.8% (inactive),–
CCN(CC)CCCC(C)Nc1ccnc2cc(Cl)ccc12 (stereo not drawn),–,10.3 µM (active)
CCOC(=O)c1c(C)[nH]c(C)c1S(=O)(=O)N1CCCC(C(=O)NCc2ccccc2Cl)C1 (stereo not drawn),2.01% (inactive),–
CN(C)c1ccc(C=Nc2ccc(/C=C/c3ccnc4ccccc34)cc2)cc1,-14.7% (inactive),–
Cn1nc(-c2ccccc2)c(CO)c1Sc1ccccc1,3.21% (inactive),–
NC(=O)Nc1ccc(/C=C/c2ccnc3ccccc23)cc1,-7.08% (inactive),–
O=C(NCCCN1CCOCC1)c1cn(-c2ccccc2)nc1-c1ccc(F)cc1,2.18% (inactive),–
COc1ccccc1CNC(=O)CS(=O)(=O)c1cccc2nsnc12,-7.34% (inactive),–
CC(NC(=O)CSc1nc2c(cc1C#N)CN(C)CC2)c1ccccc1 (stereo not drawn),-1.09% (inactive),–
COc1ccc(C2C(C#N)=C(/N=C/N3CCOCC3)OC3=C2C(=O)CC(C)(C)C3)cc1OC (stereo not drawn),7.96% (inactive),–
CC(=O)Nc1ccc(S(=O)(=O)N2CCN(c3ccccc3)CC2)cc1,-4.79% (inactive),–
O=C(CN1c2ccccc2S(=O)(=O)c2ccccc21)Nc1cccc(C(F)(F)F)c1,-4.61% (inactive),–
O=C(OC12CC3CC(CC(C3)C1)C2)c1ccc(NCc2cc(O)ccc2O)cc1,–,7.31 µM (active)
COc1ccc2nc(N3CCN(C(=O)c4ccc([N+](=O)[O-])o4)CC3)sc2c1,–,16.4 µM (active)
COc1ccc(-n2c(=O)c3c(c4cc(OC)ccc4n3C)n(Cc3cccc(C)c3)c2=O)cc1,4.89% (inactive),–
NS(=O)(=O)c1ccc(NC(=O)COc2ccc(S(=O)(=O)NC3CCCCC3)cc2)cc1,0.732% (inactive),–
COc1cc2ccccc2cc1C(=O)Nc1cccc(-c2nc3ccccc3o2)c1,-28.8% (inactive),–
Cc1cc(C)n2ncc(C(=O)N3CCCC3)c2n1,5.58% (inactive),–
COc1ccc2sc(-c3ccc(S(C)(=O)=O)cc3)c(-c3ccc(C(N)=O)cc3)c2c1,-8.32% (inactive),–
